Assay results: PubChem BioAssay AID1159580 (chemical genetic matrix, 2015)
The campaign covered roughly 5,500 compounds. About 2,000 (36%) were called active. Not shown: some 18% with an inconclusive outcome. Cut-off read from the data, not from the text of the source: active = normalized growth mostly below about 0.91 (no sharp cut-off); inconclusive = no clear call, values can overlap the other calls; inactive = mostly above about 0.92. The list shows a part of the results.

Experiment: chemical genetic growth profiling, strain panel (AID 1159580);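 note: tested at 20 µM; growth read once vehicle control cultures reached saturation at 30 °C; 1 = growth at the plate median or of vehicle wells; lower values mean less growth of the strain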
Conditions: S. cerevisiae deletion strains, growth OD
[1] = locus YHR030C, strain SLT2, hits give low values
[2] = locus YHR079C, strain IRE1, hits give low values
[3] = locus YJL095W, strain BCK1, hits give low values
[4] = locus YJR066W, strain TOR1, hits give low values
[5] = locus YLR113W, strain HOG1, hits give low values
[6] = locus YNL183C, strain NPR1, hits give low values
[7] = locus YOR231W, strain MKK1, hits give low values
[8] = locus YPL256C, strain CLN2, hits give low values

Measured: normalized growth

O=C(N/N=C\c1ccc([N+](=O)[O-])o1)c1ccc(O)cc1
inactive: [1] 0.924 | [2] 0.936 | [3] 0.907 | [4] 0.883 | [5] 0.872 | [6] 0.869 | [7] 0.91 | [8] 0.956

O=C(NNc1c(Cl)cccc1Cl)c1ccc([N+](=O)[O-])o1
active: [1] 0.698 | [5] 0.777 | [8] 0.811
inactive: locus YAR019C, strain CDC15, hits give low values 0.956 | locus YBL105C, strain PKC1, hits give low values 0.967 | locus YBR135W, strain CKS1, hits give low values 0.957 | locus YBR136W, strain MEC1, hits give low values 0.964 | locus YBR160W, strain CDC28, hits give low values 0.945 | locus YDL017W, strain CDC7, hits give low values 0.972 | locus YDL028C, strain MPS1, hits give low values 0.941 | locus YDL101C, strain DUN1, hits give low values 0.964 | locus YDL108W, strain KIN28, hits give low values 0.949 | locus YDL132W, strain cdc53, hits give low values 0.936 | locus YDL214C, strain PRR2, hits give low values 0.895 | locus YDR052C, strain DBF4, hits give low values 0.981 | locus YDR054C, strain cdc34, hits give low values 0.959 | locus YDR226W, strain ADK1, hits give low values 0.96 | locus YDR477W, strain SNF1, hits give low values 0.873 | locus YER123W, strain YCK3, hits give low values 0.87 | locus YER133W, strain GLC7, hits give low values 0.916 | locus YFL009W, strain cdc4, hits give low values 0.918 | locus YFL029C, strain CAK1, hits give low values 0.948 | locus YFR003C, strain YPI1, hits give low values 0.965 | locus YFR019W, strain FAB1, hits give low values 0.89 | locus YFR028C, strain CDC14, hits give low values 0.925 | locus YGR040W, strain KSS1, hits give low values 0.883 | locus YGR052W, strain FMP48, hits give low values 0.938 | locus YGR092W, strain DBF2, hits give low values 0.874 | [2] 0.885 | locus YHR082C, strain KSP1, hits give low values 0.916 | locus YHR205W, strain SCH9, hits give low values 0.897 | locus YIL147C, strain SLN1, hits give low values 0.96 | [3] 0.833 | locus YJL128C, strain PBS2, hits give low values 0.899 | locus YJL157C, strain FAR1, hits give low values 0.907 | locus YJR016C, strain ILV3, hits give low values 0.956 | locus YJR066W, strain TOR1 (second series), hits give low values 0.851 | [4] 0.848 | locus YKL048C, strain ELM1, hits give low values 0.909 | locus YKL067W, strain YNK1, hits give low values 0.886 | locus YKL101W, strain HSL1, hits give low values 0.884 | locus YKL193C, strain SDS22, hits give low values 0.956 | locus YKL203C, strain TOR2, hits give low values 0.974 | locus YLR133W, strain CKI1, hits give low values 0.906 | locus YLR403W, strain SFP1, hits give low values 0.897 | locus YML070W, strain DAK1, hits give low values 0.884 | locus YMR001C, strain CDC5, hits give low values 0.957 | locus YMR205C, strain PFK2 (second series), hits give low values 0.937 | locus YMR277W, strain FCP1, hits give low values 0.932 | locus YNL006W, strain LST8, hits give low values 0.973 | locus YNL020C, strain ARK1, hits give low values 0.919 | locus YNL161W, strain CBK1, hits give low values 0.966 | [6] 0.935 | locus YNL207W, strain RIO2, hits give low values 0.953 | locus YNL222W, strain SSU72, hits give low values 0.94 | locus YNL307C, strain MCK1 (second series), hits give low values 0.887 | locus YOL078W, strain AVO1, hits give low values 0.945 | locus YOL136C, strain PFK27, hits give low values 0.886 | locus YOR061W, strain CKA2, hits give low values 0.914 | locus YOR119C, strain RIO1, hits give low values 0.917 | [7] 0.837 | locus YOR329C, strain SCD5, hits give low values 0.967 | locus YPL031C, strain PHO85, hits give low values 0.88 | locus YPL153C, strain RAD53, hits give low values 0.875 | locus YPL204W, strain HRR25, hits give low values 0.866 | locus YPL209C, strain IPL1, hits give low values 0.964 | locus YPR025C, strain CCL1, hits give low values 0.962 | locus YPR106W, strain ISR1, hits give low values 0.96 | locus YPR111W, strain DBF20, hits give low values 0.94 | strain NNK1, hits give low values 0.965 | strain TSCII, hits give low values 0.947
